# Experimental data: article PMC4552634, “A New Set of Chemical Starting Points with Plasmodium falciparum Transmission-Blocking Potential for Antimalarial Drug Discovery” (PLoS ONE, 2015)
# About 3,200 (25%) of roughly 13,000 compounds showed an effect of 50% or more. The list shows a part of the results.
# System: P. falciparum stage V gametocytes
# Design: BacTiter-Glo ATP luminescence viability of purified stage V gametocytes in 384-well plates, per cent inhibition versus DMSO
# Settings: 48 h, 5 µM; inhibitor
row,Compound,% Inhibition
1,CC1CN=C(c2ccc(NC(=O)c3ccc(C(=O)Nc4ccc(C5=NCC(C)N5)cc4)cc3)cc2)N1 (stereo not drawn) [TCMDC-137474],8.984%
2,C=CCn1c(=N)c(C(=O)NCc2ccc(F)cc2)cc2c(=O)n3cccc(C)c3nc21 [TCMDC-125128],82.89%
3,Cc1cc(C2CCN(CCCCNC(=O)c3ccc(-c4ccc(C#N)cc4)cc3)CC2)c(C)cc1OCCO [TCMDC-138827],-59.1%
4,O=C(Nc1ccc(-c2nc3ccccc3[nH]2)cc1)c1cncc(Br)c1 [TCMDC-123692],2.548%
5,CC(C)CCOc1ccc(NC(=O)c2cccs2)cc1 [TCMDC-125121],83.04%
6,COc1ccc2nccc([C@@H](O)CN3CCC(NCCOc4cccc(C(F)(F)F)c4)CC3)c2c1 [TCMDC-140507],58.71%
7,O=C(NC1CC1)c1ccc(N2CCCC(COc3ccccc3F)C2)nc1 (stereo not drawn) [TCMDC-134034],24.35%
8,CCCN1CCN(Cc2ccc(-c3ccc(-c4nc5ccccc5[nH]4)s3)cc2)CC1 [TCMDC-136767],-1.011%
9,CCOc1c(CNCCCCCCNCc2ccc3ccccc3c2OCC)ccc2ccccc12 [TCMDC-137942],73.68%
10,O=c1cc(NCCCCNCc2cccc(Br)c2)[nH]c2ccccc12 [TCMDC-139312],-82.6%
11,COC(=O)c1cccc(CNCc2ccc(-c3ccc(-c4nc5ccccc5[nH]4)s3)cc2)c1.O=C(O)C(F)(F)F [TCMDC-132945],-1.704%
12,O=c1ccc(CNc2nc(NCCc3ccccc3)nc3cc(Cl)ccc23)c[nH]1 [TCMDC-136510],52.65%
13,O=C(/C=C/c1ccc(F)c(C(F)(F)F)c1)N1CCC(CN2CCC(c3c[nH]c4ccccc34)CC2)CC1 [TCMDC-140384],-23.83%
14,CCCCNC(=O)C(C)NC(=O)c1ccc(O)c(-c2ccc(Cl)c(Cl)c2)c1 (stereo not drawn) [TCMDC-140838],12%
15,O=C(/C=C/c1c[nH]c2ccccc12)NCCCCCN1CCC(c2c[nH]c3ccccc23)CC1 [TCMDC-139207],-19.56%
16,CCN(CC)CCc1ccc2c(=O)cc(CCc3cccc(F)c3F)n(CC(=O)N(C)Cc3ccc(-c4ccc(C(F)(F)F)cc4)cc3)c2c1 [TCMDC-141559],137.8%
17,COc1ccccc1CCNc1nc(C)cc(N[C@@H](Cc2ccccc2)C(=O)NCCCOC(C)C)n1 [TCMDC-134861],55.12%
18,COc1ccc2nccc([C@@H](O)CN3CCC(NC(=O)c4ccc(Cl)c(Cl)c4)CC3)c2c1 [TCMDC-141036],-20.77%
19,CCc1cc(I)c2c(c1)C(NCCCNc1cc(=O)c3ccccc3[nH]1)CCN2 (stereo not drawn) [TCMDC-140023],-10.14%
20,CCOc1ccc(-c2n[nH]c(C(F)(F)F)c2-c2ccccc2OC)c(O)c1 [TCMDC-124564],-16.08%
21,CN(CCN)Cc1ccc(-c2ccc(-c3nc4ccc(F)cc4[nH]3)s2)cc1 [TCMDC-132819],40.81%

row,Compound,% Inhibition
1,Cc1cc(N(C)C)nc(Nc2ccc(NC(=O)Nc3ccccc3)cc2)n1 [TCMDC-124961],-7.652%
2,CN(C)CCNC(=O)c1cccc(-c2cnc3ccc(NCc4ccc(Cl)c(Cl)c4)nn23)c1 [TCMDC-136677],49.91%
3,Cc1ccc2c(c1)c(-c1ccccc1)c(-c1ccccc1)n2CC(O)CN1CCN(CC=Cc2ccccc2)CC1 (stereo not drawn) [TCMDC-123998],27.39%
4,Cl.Nc1nc(Nc2ccc(Cl)cc2)nc2ccccc12 [TCMDC-124354],6.388%
5,COc1ccc(F)cc1-c1ccccc1CNC(=O)CN(C)S(=O)(=O)c1cc(C)cc(Cl)c1C [TCMDC-132302],82.24%
6,O=C(NC1CCN(c2ccnc3cc(Cl)ccc23)C1)c1ccc(F)cc1F (stereo not drawn) [TCMDC-133659],10.53%
7,Cc1cc(-c2ccc3c(c2)CC[C@@H](N[C@@H](C)c2ccccc2)C3)cnc1N [TCMDC-138130],26.54%
8,NCCNC(=O)c1ccc(-c2cnc3[nH]cc(-c4ccc(C(N)=O)cc4)c3c2)cc1 [TCMDC-132359],74.46%
9,COc1ccc2nccc([C@@H](O)CN3CCC(NC(=O)C(=Cc4ccc(Cl)cc4Cl)c4ccc(-c5ccccc5)cc4)CC3)c2c1 [TCMDC-141109],17.05%
10,O=C(Nc1ccccc1)N(Cc1ccc(-c2cccc(CNC3CCCC3)c2)cc1)C1CCN(Cc2ccccc2)CC1 [TCMDC-140601],107.8%
11,CCCCN1CCN(CC(O)CNC(=O)Nc2ccc(Cl)cc2)CC1 (stereo not drawn) [TCMDC-134646],4.082%
12,COc1ccc(CN2CCC(CNC(C)c3cccc4ccccc34)CC2)cc1 (stereo not drawn) [TCMDC-141341],-19.33%
13,c1ccc2c(c1)CN(Cc1cc3ccccc3[nH]1)CC1(CCN(Cc3c[nH]c4cnccc34)CC1)O2 [TCMDC-133376],66.92%
14,CC(C)CCn1c(Sc2ccc(C#N)c([N+](=O)[O-])c2)nnc1-c1ccc(N(C)C)cc1 [TCMDC-135617],45.75%
15,Cc1cccc(Nc2nc3nonc3nc2Nc2cccc(Cl)c2Cl)c1C [TCMDC-125806],15.39%
16,Fc1cc(Cl)ccc1Nc1ccnc2cc(I)ccc12 [TCMDC-138376],-32.49%
17,O=C(Cc1ccccc1)NC1(c2ccccc2)CCN(CCc2c[nH]c3ccc(F)cc23)CC1 [TCMDC-131991],26.26%
18,Cc1cccc(CNc2nc(C)cc(N[C@@H](CC(C)C)C(=O)NCc3cccc(F)c3)n2)c1 [TCMDC-134890],-6.286%
19,Cc1cccc2[nH]c(-c3ccc(-c4cccc(NC(=O)NCc5ccccc5)c4)cc3)nc12 [TCMDC-133162],-12.85%
20,CCN(CC)CCOc1c(Cl)cc(Cl)cc1CNCCCNc1cc(=O)c2ccccc2[nH]1 [TCMDC-139684],26.89%
21,CC1(C)N=C(N)N=C(N)N1c1ccc(I)cc1 [TCMDC-124271],5.763%

row,Compound,% Inhibition
1,Cc1cccc2nc(-c3ccc(-c4cccc(C(=O)N5CCCCC5C(C)O)c4)s3)[nH]c12 (stereo not drawn) [TCMDC-132331],10.35%
2,CC(=O)c1c(C)[nH]c(C(=O)Nc2ccc(-c3nc4ccc(C)cc4s3)cc2)c1C [TCMDC-124493],55.35%
3,O=C(Nc1ccc2c(c1)CCN2C1CCN(Cc2cc(F)cc(F)c2F)C1)c1ccco1 (stereo not drawn) [TCMDC-135071],-23.05%
4,COc1ccc(C2CC(c3ccccc3O)=NN2C(=O)c2ccco2)cc1OC (stereo not drawn) [TCMDC-125347],-56.68%
5,COc1cc(NC(=O)c2ccc3c(=O)n(Cc4ccccc4)c(=S)[nH]c3c2)cc(OC)c1OC [TCMDC-123804],26.78%
6,CC(=O)Nc1cccc(Nc2nccc(-c3c(-c4cccc(NC(=O)c5c(F)cccc5F)c4)nn4ncccc34)n2)c1 [TCMDC-135548],-25.11%
7,Cc1cccc2[nH]c(-c3ccc(-c4cccc(NC(=O)Nc5ccccc5)c4)cc3)nc12 [TCMDC-133155],0.6364%
8,FC(F)(F)c1ccc(CNCC2CCN(Cc3ccc4c(c3)OCO4)CC2)cc1 [TCMDC-141674],9.475%
9,Cc1ccc(C(NC(=O)Cc2ccccc2)c2ccc3cccnc3c2O)cc1 (stereo not drawn) [TCMDC-125551],6.84%
10,O=C(NC1CCC(N2CCN(c3cccc(C(F)(F)F)c3)CC2)CC1)c1cc2ccccc2[nH]1 (stereo not drawn) [TCMDC-132885],32.36%
11,COc1cc(NC(=O)C(c2ccc(Cl)cc2)C(C)C)cc(OC)c1 (stereo not drawn) [TCMDC-124823],74.52%
12,COc1cc(-c2cnc(N)c(-c3nc4ccccc4[nH]3)c2)cc(OC)c1OC [TCMDC-138793],9.298%
13,O=C(N[C@H]1CCN(Cc2ccc(OCCN3CCCC3)c(Cl)c2)C1)c1ccc(Cl)c(Cl)c1 [TCMDC-140273],27.77%
14,COc1cc(NCCCNC(=O)c2cc3c(Cl)cc(Cl)cc3[nH]2)nc2ccccc12 [TCMDC-140360],30.45%
15,C=C[C@]1(C)C[C@@H](OC(=O)c2cncn(COC)c2=O)[C@]2(C)[C@H](C)CC[C@]3(CCC(=O)[C@H]32)[C@@H](C)[C@@H]1O [TCMDC-141314],6.014%
16,Fc1cc(Cl)ccc1Nc1ccnc(Nc2ccc3cn[nH]c3c2)n1 [TCMDC-138575],13.66%
17,Cc1[nH]c(C)c(-c2ccc(Br)cc2)c(=O)c1Br [TCMDC-137537],28.95%
18,Nc1nccc2ccc(OC3CCCCC3)cc12 [TCMDC-136543],27.41%
19,Cc1cc(N[C@@H](CC(C)C)C(=O)NCCOc2ccccc2)nc(NCC2CCCCC2)n1 [TCMDC-134919],-82.39%
20,O=C(NC1CCN(CCCOc2ccnc3cc(Cl)ccc23)C1)c1ccc(Br)cc1 (stereo not drawn) [TCMDC-136147],-6.07%
21,Cc1[nH]c(C)c(-c2ccc(-c3ccc(C(F)F)cc3)nc2)c(=O)c1Cl [TCMDC-132329],58.86%
